Records with an inconclusive call do not appear. More than one record can exist for a structure, and the calls need not agree. Active and inactive are the calls of the source. The call rests on the fitted dose curve.

From PubChem BioAssay (Tox21) come the findings set out here.
On the % scale 0 is the no-effect control and ±100 the full control effect.

D(2) dopamine receptor (Homo sapiens), sequence (P14416 whole entry, looked up): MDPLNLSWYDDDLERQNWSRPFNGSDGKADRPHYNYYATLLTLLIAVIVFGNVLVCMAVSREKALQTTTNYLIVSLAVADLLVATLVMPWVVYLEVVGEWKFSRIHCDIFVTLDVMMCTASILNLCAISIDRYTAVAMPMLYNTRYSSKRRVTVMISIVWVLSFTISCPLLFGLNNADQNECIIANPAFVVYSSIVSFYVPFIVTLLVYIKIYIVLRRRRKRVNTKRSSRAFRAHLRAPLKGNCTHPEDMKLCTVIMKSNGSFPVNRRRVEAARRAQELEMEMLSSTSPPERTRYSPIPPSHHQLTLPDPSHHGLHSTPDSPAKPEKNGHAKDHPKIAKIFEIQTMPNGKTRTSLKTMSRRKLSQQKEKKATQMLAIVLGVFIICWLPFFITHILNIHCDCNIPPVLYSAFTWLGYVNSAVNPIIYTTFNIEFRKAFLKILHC
Beta-2 adrenergic receptor (Homo sapiens), sequence (P07550 whole entry, looked up): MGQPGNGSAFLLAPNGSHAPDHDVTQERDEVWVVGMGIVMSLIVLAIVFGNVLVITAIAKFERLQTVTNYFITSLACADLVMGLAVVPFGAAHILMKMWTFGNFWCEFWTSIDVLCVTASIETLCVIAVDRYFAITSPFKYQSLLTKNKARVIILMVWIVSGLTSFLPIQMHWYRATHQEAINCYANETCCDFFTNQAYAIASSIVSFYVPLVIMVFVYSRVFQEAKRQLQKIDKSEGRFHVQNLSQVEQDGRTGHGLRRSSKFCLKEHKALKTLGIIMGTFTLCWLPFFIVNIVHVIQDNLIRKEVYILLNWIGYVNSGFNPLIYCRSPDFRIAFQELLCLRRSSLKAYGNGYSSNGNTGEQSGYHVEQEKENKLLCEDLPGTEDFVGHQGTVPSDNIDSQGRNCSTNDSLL

One test addresses Beta-2 adrenergic receptor (Homo sapiens) (UniProt P07550). Kind of test: Adrenergic beta2 receptor (ADRB2) small molecule antagonists, cell-based qHTS assay (AID 1963592). Further: nearly all actives have a fitted effect of over 50% in size. Further: potency means the concentration at half of the fitted maximal effect. The settings on record: CHO-ADRB2 cells, isoproterenol-stimulated cAMP HTRF ratio, 0.5 h; series mostly up to 92.4 µM; activity change, negative = inhibition: at the top concentration. In outline: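 Assay format: CHO-ADRB2 cells, 18-20hr seeding at 37C/5% CO2, then compound plus 1nM isoproterenol agonist mix for 0.5hr RT. Homogeneous time-resolved fluorescence cAMP detection after 1hr, expressed as 665/615 nm ratio.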
(In general: qHTS replaces the single test concentration by a dilution series.)
Consider `COc1ccc(NC(C)=O)cc1`, for which the “activity change, negative = inhibition” value was 0.336% (inactive).

Turning to `c1cnc2cc3c(cc2n1)C1CNCC3C1`, the “activity change, negative = inhibition” value was -2.87% [at 42.5 µM] (inactive).

On to `OCc1c2ccccc2cc2ccccc12`, for which the “activity change, negative = inhibition” value is -5.8% (inactive).

`Oc1ccc(Cl)cc1Sc1cc(Cl)ccc1O`: the Potency was 68.5 µM (active) and inactive.

In the case of `CC(=O)CC(C)=O`, the “activity change, negative = inhibition” value is 1.07% (inactive).

In the case of `C=CC(=O)OCCCCCC`, the “activity change, negative = inhibition” value is -1.59% (inactive).

As for `CC(C)(C)C(=O)OCOP(=O)(COCCn1cnc2c(N)ncnc21)OCOC(=O)C(C)(C)C`, the “activity change, negative = inhibition” value is 27.7% [at 42.5 µM] (inactive).

In the case of `Nc1cc(S(=O)(=O)O)cc2cc(S(=O)(=O)O)cc(O)c12`, the “activity change, negative = inhibition” value is -0.485% (inactive).

Regarding `N=C(N=C(N)N)N1CCOCC1`, the “activity change, negative = inhibition” value is 0.471% [at 42.5 µM] (inactive).

In the case of `Oc1c(Cl)ccc(Cl)c1Cl`, the Potency result is “inactive”.

With `O=C(O)c1cccc(C(F)(F)F)c1`, the “activity change, negative = inhibition” value was -0.644% (inactive).

As for `CC(O)Cn1cnc2c1c(=O)n(C)c(=O)n2C` (stereo unspecified), the “activity change, negative = inhibition” value is 3.47% [at 42.5 µM] (inactive).

Take `CN(C)CCOC(c1ccc(Cl)cc1)c1ccccn1` (stereo unspecified): the “activity change, negative = inhibition” value was -13.2% [at 42.5 µM] (inactive).

For `O=C(O)c1cc(-c2ccccc2)nc2ccccc12`, the Potency entry was “inactive”.

As to `CC1(C)C(O)C(C)(C)C1O` (stereo unspecified), the “activity change, negative = inhibition” value was 0.088% (inactive).

Consider `Cc1ccc(N(C)C)cc1`, for which the Potency result is “inactive”.

In the case of `C/C=C/C(=O)CCCC`, the “activity change, negative = inhibition” value is -15.8% (inactive).

Take `CC(C)(c1ccc(O)cc1)c1ccc(O)cc1`: the “activity change, negative = inhibition” value is -16.6% (inactive).

For `C=CCCCCCCCC`, the “activity change, negative = inhibition” value is 1.36% (inactive).

Turning to `CC(C)=O`, the “activity change, negative = inhibition” value was -0.354% (inactive).

In the case of `O=C(O)[C@@H]1[C@H]2C[C@H]3c4[nH]c5ccccc5c4CCN3C[C@@H]2CC[C@@H]1O`, the “activity change, negative = inhibition” value was -10.5% [at 42.5 µM] (inactive).

In the case of `C=CC(C)CCC=C(C)C` (stereo unspecified), the “activity change, negative = inhibition” value was 10.1% (inactive).

As to `CN(C)N=Nc1ccccc1`, the “activity change, negative = inhibition” value was 0.888% (inactive).

Regarding `OCCOc1ccc(OCCO)cc1`, the “activity change, negative = inhibition” value is -0.887% (inactive).

As for `CC1=C(CC(=O)O)c2cc(F)ccc2/C1=C\c1ccc(S(C)=O)cc1` (stereo unspecified), the Potency entry is “inactive”.

As for `CC(C)CCCCCCc1ccc(O)cc1`, the Potency entry is “inactive”.

With `C=CCS(=O)(=O)O`, the “activity change, negative = inhibition” value was 5.46% (inactive).

Turning to `CCCCSCCCC`, the “activity change, negative = inhibition” value is 0.308% (inactive).

Regarding `CCNc1nc(N)nc(Cl)n1`, the “activity change, negative = inhibition” value is 12.7% (inactive).

Consider `Cc1ccc(N)cc1[N+](=O)[O-]`, for which the “activity change, negative = inhibition” value is 14.1% (inactive).

In the case of `Cc1c(C)c2c(c(C)c1O)CCC(C)(COc1ccc(CC3SC(=O)NC3=O)cc1)O2` (stereo unspecified), the Potency result was “inactive”.

On to `CCCC1O[C@@H]2C[C@H]3[C@@H]4CCC5=CC(=O)C=C[C@]5(C)[C@H]4[C@@H](O)C[C@]3(C)[C@]2(C(=O)CO)O1` (stereo partly specified), for which the Potency entry is “inactive”.

Turning to `CC(C[N+](C)(C)C)OC(N)=O` (stereo unspecified), the “activity change, negative = inhibition” value is 1.94% [at 42.5 µM] (inactive).

For the compound `O=C(O)CCCCCCCCCCCC(=O)O`, the Potency result was “inactive”.

A further test has the same target. Kind of test: Adrenergic beta2 receptor (ADRB2) small molecule agonists, cell-based qHTS assay (AID 1963593).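 Further: CHO cells stably overexpressing human ADRB2.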 The settings on record: CHO-ADRB2 cells, cAMP HTRF, 30 min; series mostly up to 92.4 µM; activation: at the top concentration. In outline: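 CHO cells stably over-expressing ADRB2 were plated overnight at 37C, then dosed with compounds plus a stimulation mix containing 100uM IBMX and 25uM Ro-20-1724 for 0.5hr at room temperature. cAMP was measured by HTRF competition, 1hr.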
Regarding `COc1ccc(NC(C)=O)cc1`, the “activation” value is 4.23% (inactive).

Turning to `OCc1c2ccccc2cc2ccccc12`, the “activation” value is 15.4% (inactive).

Turning to `Oc1ccc(Cl)cc1Sc1cc(Cl)ccc1O`, the “activation” value is 0.927% [at 42.5 µM] (inactive).

Take `CCCc1ccccc1`: the “activation” value is -10.6% (inactive).

For the compound `CC(=O)CC(C)=O`, the “activation” value was 17.2% (inactive).

In the case of `C=CC(=O)OCCCCCC`, the “activation” value is 18.8% (inactive).

On to `N=C(N=C(N)N)N1CCOCC1`, for which the “activation” value was 8.67% [at 42.5 µM] (inactive).

For `CC1=CC[C@@]23C[C@@H]1C(C)(C)[C@@H]2CC[C@H]3C`, the “activation” value is 3.55% (inactive).

`O=C(O)c1cccc(C(F)(F)F)c1`: the “activation” value was 2.94% (inactive).

For `CN(C)CCOC(c1ccc(Cl)cc1)c1ccccn1` (stereo unspecified), the “activation” value is -33.2% [at 42.5 µM] (inactive).

In the case of `O=C(O)c1cc(-c2ccccc2)nc2ccccc12`, the “activation” value is -2.08% [at 42.5 µM] (inactive).

In the case of `CC1(C)C(O)C(C)(C)C1O` (stereo unspecified), the “activation” value is -11.4% (inactive).

Turning to `Cc1ccc(N(C)C)cc1`, the “activation” value was 2.9% (inactive).

Take `C=CCCCCCCCC`: the “activation” value was 27.3% (inactive).

Take `CC(C)=O`: the “activation” value was 23.4% (inactive).

Consider `O=C(O)[C@@H]1[C@H]2C[C@H]3c4[nH]c5ccccc5c4CCN3C[C@@H]2CC[C@@H]1O`, for which the “activation” value was -24.4% [at 42.5 µM] (inactive).

With `C=CC(C)CCC=C(C)C` (stereo unspecified), the “activation” value was 1.12% (inactive).

As for `O=C(O)C(=O)Nc1cccc(-c2nn[nH]n2)c1`, the “activation” value was 7.21% [at 42.5 µM] (inactive).

For `CN(C)N=Nc1ccccc1`, the “activation” value was -19.1% (inactive).

Take `CC1=C(CC(=O)O)c2cc(F)ccc2/C1=C\c1ccc(S(C)=O)cc1` (stereo unspecified): the “activation” value was 18.6% [at 42.5 µM] (inactive).

Turning to `C=CCS(=O)(=O)O`, the “activation” value was 2.08% (inactive).

Regarding `Cc1c(C)c2c(c(C)c1O)CCC(C)(COc1ccc(CC3SC(=O)NC3=O)cc1)O2` (stereo unspecified), the Potency entry was “inactive”.

As to `CCCC1O[C@@H]2C[C@H]3[C@@H]4CCC5=CC(=O)C=C[C@]5(C)[C@H]4[C@@H](O)C[C@]3(C)[C@]2(C(=O)CO)O1` (stereo partly specified), the “activation” value is 24.4% (inactive).

Take `CC(C[N+](C)(C)C)OC(N)=O` (stereo unspecified): the “activation” value was 2.13% [at 42.5 µM] (inactive).

Consider `O=C(O)CCCCCCCCCCCC(=O)O`, for which the Potency result is “inactive”.

Turning to `COc1cc(C(=O)N2CCOCC2)cc(OC)c1OC`, the “activation” value is 17.9% [at 42.5 µM] (inactive).

The next test addresses D(2) dopamine receptor (Homo sapiens) (UniProt P14416). The test is described as follows: Dopamine D2 receptor (DRD2) small molecule agonists, cell-based qHTS assay (AID 1963594). Further: nearly all actives have a fitted effect of over 35% in size. The settings on record: HEK293-DRD2 cAMP HTRF, agonist mode, 30 min; series mostly up to 92.4 µM; activation: at the top concentration. Put shortly:
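HEK293 cells stably expressing DRD2 were cultured 24 h at 37 C, then given Ro20-1724 (0.1 mM final) and compounds for 10 min at room temperature. NKH477 (200nM) was then added for 30 min. cAMP was read by HTRF.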
Regarding `COc1ccc(NC(C)=O)cc1`, the “activation” value was -1.07% (inactive).

As to `c1cnc2cc3c(cc2n1)C1CNCC3C1`, the “activation” value is -3.03% [at 42.5 µM] (inactive).

For the compound `OCc1c2ccccc2cc2ccccc12`, the “activation” value was -0.63% (inactive).

Take `Oc1ccc(Cl)cc1Sc1cc(Cl)ccc1O`: the Potency result is “inactive”.

With `CCCc1ccccc1`, the “activation” value is 18.3% (inactive).

Take `CC(=O)CC(C)=O`: the “activation” value is 1.77% (inactive).

As to `C=CC(=O)OCCCCCC`, the “activation” value was 9.22% (inactive).

As to `CC(C)(C)C(=O)OCOP(=O)(COCCn1cnc2c(N)ncnc21)OCOC(=O)C(C)(C)C`, the “activation” value was 0.584% [at 42.5 µM] (inactive).

In the case of `Oc1ccc(C(c2ccc(O)cc2)C(Cl)(Cl)Cl)cc1`, the Potency result was “inactive”.

For `N=C(N=C(N)N)N1CCOCC1`, the “activation” value was -9.88% [at 42.5 µM] (inactive).

Take `Oc1c(Cl)ccc(Cl)c1Cl`: the Potency entry is “inactive”.

On to `CC1=CC[C@@]23C[C@@H]1C(C)(C)[C@@H]2CC[C@H]3C`, for which the “activation” value is -0.571% (inactive).

Consider `O=C(O)c1cccc(C(F)(F)F)c1`, for which the “activation” value is 6.35% (inactive).

On to `CC(O)Cn1cnc2c1c(=O)n(C)c(=O)n2C` (stereo unspecified), for which the “activation” value is 12.2% [at 42.5 µM] (inactive).

As to `CN(C)CCOC(c1ccc(Cl)cc1)c1ccccn1` (stereo unspecified), the “activation” value was 12.8% [at 42.5 µM] (inactive).

Turning to `O=C(O)c1cc(-c2ccccc2)nc2ccccc12`, the Potency entry is “inactive”.

Regarding `CC1(C)C(O)C(C)(C)C1O` (stereo unspecified), the “activation” value is -0.27% (inactive).

Take `Cc1ccc(N(C)C)cc1`: the Potency entry was “inactive”.

`C/C=C/C(=O)CCCC`: the “activation” value was -0.949% (inactive).

As for `CC(C)(c1ccc(O)cc1)c1ccc(O)cc1`, the “activation” value is 0.773% (inactive).

With `C=CCCCCCCCC`, the “activation” value is 9.63% (inactive).

`CC(C)=O`: the “activation” value was -0.402% (inactive).

Take `O=C(O)[C@@H]1[C@H]2C[C@H]3c4[nH]c5ccccc5c4CCN3C[C@@H]2CC[C@@H]1O`: the “activation” value was -16.1% [at 42.5 µM] (inactive).

On to `O=C(O)C(=O)Nc1cccc(-c2nn[nH]n2)c1`, for which the “activation” value was -3.99% [at 42.5 µM] (inactive).

Turning to `CN(C)N=Nc1ccccc1`, the “activation” value was -2.54% (inactive).

As to `OCCOc1ccc(OCCO)cc1`, the “activation” value is -7.08% (inactive).

With `CC1=C(CC(=O)O)c2cc(F)ccc2/C1=C\c1ccc(S(C)=O)cc1` (stereo unspecified), the “activation” value was -9.01% (inactive).

In the case of `CC(C)CCCCCCc1ccc(O)cc1`, the Potency entry is “inactive”.

Turning to `C=CCS(=O)(=O)O`, the “activation” value is 1.01% (inactive).

For the compound `CCCCSCCCC`, the “activation” value was 4.69% (inactive).

Regarding `CCNc1nc(N)nc(Cl)n1`, the “activation” value was -14.3% (inactive).

For the compound `Cc1ccc(N)cc1[N+](=O)[O-]`, the “activation” value is 0.601% (inactive).

Take `Cc1c(C)c2c(c(C)c1O)CCC(C)(COc1ccc(CC3SC(=O)NC3=O)cc1)O2` (stereo unspecified): the Potency result is “inactive”.

For `CCCC1O[C@@H]2C[C@H]3[C@@H]4CCC5=CC(=O)C=C[C@]5(C)[C@H]4[C@@H](O)C[C@]3(C)[C@]2(C(=O)CO)O1` (stereo partly specified), the Potency result was “inactive”.

With `O=C(O)CCCCCCCCCCCC(=O)O`, the Potency entry was “inactive”.

`COc1cc(C(=O)N2CCOCC2)cc(OC)c1OC`: the “activation” value was -5.58% [at 42.5 µM] (inactive).
